KB-3-1 tox = KB-3-1 parental cell cytotoxicity; AID 1347075; KB-3-1 viability, CellTiter-Glo ATP luminescence, 72 h; 400,000 tested, 1.4% active; Potency, µM (top dose mostly 46.1 µM), actives largely listed as cytotoxic; also: % is scaled to controls: 0 for no effect and ±100 for the full control effect; nearly all actives have a fitted effect of over 60% in size
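KB-3-1 parental drug-naive adenocarcinoma cells in DMEM/10% FBS, incubated 72 h at 37 C with pin-transferred compounds across a concentration series. Viability by CellTiter-Glo luminescence; concentration-response curves fitted after normalization.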
MCF10A rerep = inducers of DNA re-replication in MCF 10A breast cells; Potency, µM (doses to about 46.1 µM), for the others: at the top dose activity, positive = re-replication, usual class: activators; MCF 10A DNA re-replication, Hoechst nuclear intensity, 48 h; AID 624296; 350,000 tested, 2.9% active; also: % of control where 0% means no effect; nearly all actives have a fitted effect of over 50% in size
HT1080 IDH1KD tx = kills HT-1080 cells with IDH1 knockdown; HT-1080 IDH1 knockdown viability, ATP luminescence, 48 h; Potency, µM (titrated, usually from 46.1 µM), for inactives: at the top dose activity, negative = toxicity, most hits filed as cytotoxic; 360,000 tested, 2% active; AID 686971;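 also: 0% = DMSO wells and -100% = cell-free medium wells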
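Assay cells: HT-1080 with IDH1 knockdown, 750 per well, RPMI/5% FBS. Exposure: 48 h at 37 °C following 2 h pre-incubation. Read: CellTiter-Glo luminescence; fitted concentration-response, curve class assigned.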
HT1080-NT tox = kills 2HG-producing HT-1080-NT fibrosarcoma cells | Potency, µM (doses to about 46.1 µM), inactives show at the highest dose activity, negative = less viability, hits mostly cytotoxic | 360,000 tested, 1.6% active | HT-1080-NT fibrosarcoma viability, CellTiter-Glo ATP luminescence, 48 h | AID 686970;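 also: NT is the 2HG producing partner of a matched IDH1 knockdown line; 0% = DMSO-treated cells and -100% = media-only wells without cells; nearly all actives have a fitted effect of over 55% in size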
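Toxicity toward the 2HG-producing NT line was scored as %Activity, normalised to DMSO and no-cell wells, from CellTiter-Glo luminescence after 48 hours' treatment.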
KB-V1 cytotox = KB-V1 MDR subline cytotoxicity; KB-V1 MDR cells viability, CellTiter-Glo, 72 h; Potency, µM (highest dose often 46.1 µM), usual class: cytotoxic; 400,000 tested, 3.4% active; AID 1347076; also: % is scaled to controls: 0 for no effect and ±100 for the full control effect; nearly all actives have a fitted effect of over 60% in size
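qHTS viability screen in drug-selected KB-V1 MDR cells: 72 h compound treatment at 37 degrees C, ATP luminescence end point.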
SW480 rereplic = inducers of DNA re-replication in SW480 colon cancer cells. SW480 DNA re-replication, Hoechst DNA content imaging, 48 h. Potency, µM (series often up to 46.1 µM), inactives show top-dose re-replication activation, usual class: activators. 340,000 tested, 1.8% active; also: % of control where 0% means no effect; nearly all actives have a fitted effect of over 55% in size
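Cells (250 per well) received 23 nL compound or DMSO by pin tool and were kept 48 hr at 37 C, 5% CO2. Nuclei were then stained with Hoechst for 40 min and scanned for DNA content.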
Starred values were filed as active, the others as inactive; i = inactive; ? = inconclusive; nt = no result given; [ ] = another dose, or the depositor's remark. This is a sample that favours compounds with a hit; in the whole collection about 8% have one here. Calls follow the shape of the dose curve; as a rule, active = well fitted curve in the direction sought with a large enough effect; inconclusive = small, poorly fitted or top-dose-only effect, or another doubt; inactive = no such curve, though single readings can be large; an effect the other way counts as inactive or inconclusive. Potency is read from the fitted curve at half-maximal effect.

SMILES | KB-3-1 tox | MCF10A rerep | HT1080 IDH1KD tx | HT1080-NT tox | KB-V1 cytotox | SW480 rereplic
COc1cccc(Nc2nc(C(N)Cc3ccc(C(F)(F)F)cc3)cs2)n1 (stereo not given) | i | nt | 23µM* | 13µM* | i | nt
CC(=O)c1ccc(NC(=O)Nc2nnc(-c3ccncc3)s2)cc1 | i | nt | nt | nt | i | nt
Nn1c(SCC(=O)N2CCOCC2)nnc1-c1cccnc1 | i | -6% | 8% | 3% | i | -13%
Clc1ccc2nc(-c3ccncc3)cc(-c3ccccc3)c2c1 | i | -8% | 11% | 3% | i | -11%
COc1ccc(Nc2nc(C)nc3c2nnn3Cc2ccccc2Cl)c(OC)c1 | i | 3.3µM* | 5% | 0% | i | 0%
O=C1C(Cc2ccccc2)Nc2ncnc(N3CCc4ccccc4C3)c2N1Cc1ccc(Cl)cc1 (stereo not given) | i | 23µM* | ? | ? | 26µM* | ?
Cc1ccccc1CNCCCSc1ncccn1 | i | 5% | 5% | 1% | i | -5%
C=CCC[C@H](Cc1ccc(F)cc1)C(=O)OC[C@@H](NC(=O)[C@@H](CC=C)CC(=O)N[C@@H](CO)Cc1ccccc1)C(C)(C)C | ? | 33% | ? | ? | i | ?
Cc1ccccc1C(=O)N1CCN(c2ccc(NC(=O)c3cccnc3)cc2)CC1 | i | 6% | -8% | -2% | ? | -4%
COc1ccc(OCCSc2nnc3sc4ccccc4n23)cc1 | i | 6.5µM* | -5% | 0% | ? | ?
Cc1c(C=O)c(C=O)c(C)n1Cc1ccccc1 | ? | 10µM* | 4.1µM* | 8.2µM* | ? | ?
O=C(CNc1cc(S(=O)(=O)N2CCCC2)ccc1OCC(F)(F)F)Nc1cccc(C(F)(F)F)c1 | 21µM* | 8% | -24% | -13% | 9.2µM* | nt
C(=C\c1ccc2ccccc2n1)/c1ccccc1 | ? | 12% | ? | ? | i | ?
Clc1nc(Cl)c2ncn(-c3ccccc3)c2n1 | 18µM* | ? | -25% | -1% | ? | ?
O=C(NCCc1ccccc1)c1cc(-c2ccc(Cl)c(Cl)c2)on1 | i | nt | nt | nt | i | nt
CCOC(=O)Cc1cnc(NC(=O)CSc2nc(C)cc(C)n2)s1 | i | 4% | 4% | -3% | ? | -4%
O=C(Cc1ccccc1[N+](=O)[O-])NC1CC1 | i | -6% | 5% | 4% | i | 4%
COc1ccc(NCC(=O)n2c(C)c(C)c3ccccc32)cc1 | 12µM* | 18µM* | ? | ? | ? | ?
COc1ccc(C(=O)O/N=C(\N)c2ccccn2)cc1 | ? | -7% | 16µM* | 13µM* | i | 4%
CCCOc1ccc(C(=O)ON=C2CCN(C)CC2)cc1 | i | -10% | 14% | 3% | i | 4%
O=C(Nn1c(C2CCCCC2)nc2ccccc2c1=O)c1ccc(Cl)c([N+](=O)[O-])c1 | i | 7.3µM* | ? | ? | i | 4%
CCOC(=O)c1c(NC(=O)c2cc(-c3ccc(Cl)s3)nc3ccccc23)sc(C(N)=O)c1C | ? | ? | 1% | 9% | i | -7%
Cc1c(Cl)cccc1NC(=O)Nc1c(C)n(C)n(-c2ccccc2)c1=O | i | -27% | 2% | -7% | i | -15%
FC(F)(F)c1cc(CO[C@@H]2CCCN[C@@H]2c2ccccc2)cc(C(F)(F)F)c1 | i | ? | 23µM* | ? | i | ?
CN1c2ccc(Cl)cc2C(=O)NC1c1ccc([N+](=O)[O-])s1 (stereo not given) | i | 12µM* | 23µM* | ? | i | 42%
SMILES | KB-3-1 tox | MCF10A rerep | HT1080 IDH1KD tx | HT1080-NT tox | KB-V1 cytotox | SW480 rereplic
CN(C)c1ccc(C(=O)Nc2c(C(=O)NC(C)(C)C)oc3ccccc23)cc1 | i | nt | nt | nt | i | nt
Cc1c(N/N=C(\C#N)C(=O)c2ccc(Cl)cc2)c(=O)n(-c2ccccc2)n1C | 3.3µM* | 2.9µM* | 2.6µM* | ? | i | 9.2µM*
Cn1cc(-c2cnc3c(NC=O)cc(-c4cccc(C(F)(F)F)c4)cn23)cn1 | ? | nt | ? | -44% | 21µM* | nt
CC(Nc1nc(-c2ccncc2)nc2ccccc12)c1ccccc1 (stereo not given) | i | 25% | -15% | -20% | i | ?
C/C(=N\NC(=O)c1ccc(N/N=C(\C)c2ccc(O)cc2)cc1)c1ccc(O)cc1 | i | 21µM* | ? | -29% | i | 9%
Cc1ccc2cn[nH]c2c1NC(=S)NC(=O)c1ccccc1 | i | 4% | -5% | -2% | 21µM* | 0%
O=C(Cn1ncc2c3ccccc3n(Cc3ccc(F)cc3)c2c1=O)NCc1ccccn1 | i | nt | nt | nt | i | nt
O=C(NCC(F)(F)F)c1cc2c(c(-c3cccc(-c4ccccc4F)c3)n1)[C@H](CCO)N(C(=O)CC1CC1)C2 | ? | nt | ? | ? | 16µM* | nt
COc1ccc(N(CC(=O)NCCSCc2ccco2)S(=O)(=O)c2ccccc2)cc1Cl | nt | 23% | 1% | -2% | nt | 28%
COc1ccc(S(=O)(=O)N2CCCCCC2)cc1C(=O)N(C)CC(=O)Nc1ccc(F)cc1 | i | 8% | 0% | -6% | i | -349%
COc1cccc(NC(=O)c2ccc(S(=O)(=O)NCc3cccnc3)cc2)c1 | i | 1% | -17% | -19% | 18µM* | -18%
Cc1cc(NCCCn2ccnc2)n2nc(-c3ccc(Cl)cc3)cc2n1 | i | 8% | -13% | -1% | i | -4%
COc1ccc(-c2cc(C(F)(F)F)n3nc(C(=O)Nc4cccc(Cl)c4Cl)cc3n2)cc1OC | i | nt | nt | nt | i | nt
O=C(Cc1ccccc1F)Nc1ccc(S(=O)(=O)N2CCCCC2)cc1 | i | 10% | -9% | -17% | i | ?
Cn1ccsc1=NC(=O)c1ccccc1F | i | -1% | 9% | 10% | i | -8%
Cc1nc(N)sc1-c1csc(Nc2ccccn2)n1 | i | 3% | -22% | -1% | i | -1%
Nc1nc2ccccc2n1C(=O)c1ccccc1 | i | 6% | ? | ? | ? | 27%
CCOc1ccccc1C(=O)N(CN1CCCC1=O)c1cccc(Cl)c1 | i | 1% | -1% | -1% | 12µM* | 7%
CC(=O)CC1N(S(=O)(=O)c2ccc(C)cc2)c2ccccc2N1S(=O)(=O)c1ccc(C)cc1 | i | nt | 7% | 11% | ? | nt
CCc1ccccc1NC(=O)c1cnn2c(C(F)(F)F)cc(-c3ccc(OC)c(OC)c3)nc12 | i | nt | nt | nt | ? | nt
COc1ccc(CCNS(=O)(=O)c2ccc(OC)c(OC)c2)cc1OC | i | ? | -4% | 1% | i | -22%
